# TMEM16A act – TMEM16A chloride channel activators or potentiators, primary screen, cell-based, HTS; HEK293 TMEM16A/YFP-H148Q/I152L, iodide quench fluorescence; active compounds read low; 0.3% of 340,000 active; Anoctamin-1 (Mus musculus), Q8BHY3; B-score at 10 µM;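 active means fluorescence-ratio B-score plate-corrected deviation score at least 3 library SD below zero, with starting fluorescence score within 5 deviations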;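 further: channel opened by trigger with iodide after compound preincubation; score built on the fluorescence ratio of max minus min over baseline; more negative score means more quench and so TMEM16A activation or potentiation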
# NR3A LBD binder – binders of NR3A ligand-binding domain, primary screen, biophysical, differential scanning fluorimetry, uHTS | NR3A LBD differential scanning fluorimetry, Tm shift; 0% = protein alone, 100% = glycine-bound protein | Tm shift relative to glycine control, % at 25 µM | 2.5% of 340,000 active | AID 1259313, 2017;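 active means melting temperature shift of at least 10% of the positive control shift, at one fixed dose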
# MPTP block – mitochondrial permeability transition pore inhibitors, primary screen, biochemical, isolated mouse mitochondria, absorbance | Ca2+ swelling absorbance, 30 min | inhibition, % at 10 µM | 1.4% of 360,000 active;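 active means inhibition of 50% or more, scaled per plate between neutral and stimulator controls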
# ANO1 block – TMEM16A chloride channel inhibitors, primary screen, cell-based, HTS | HEK293 TMEM16A/YFP iodide influx fluorescence, ionomycin | normalized B-score (activity score, 25-100; higher = stronger inhibition) at 10 µM | 1.2% of 310,000 active;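 active means ratio plate-corrected score three or more library SD toward inhibition, starting fluorescence score within five deviations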;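 further: score derived from kinetic fluorescence span divided by baseline fluorescence per well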
# CRFR2-BP antag – antagonists of CRF-BP/CRF-R2 complex, primary screen, cell-based, HEK293, calcium dye fluorescence, uHTS. CRF-induced calcium fluorescence. inhibition, % at 11.8 µM. 0.59% of 350,000 active;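 active means inhibition of the ligand-induced calcium signal above about 50% at the single tested concentration, limit read from the data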
# CRFR2-BP ag – agonists of CRF-BP/CRF-R2 complex, primary screen, cell-based, HEK293, calcium dye fluorescence, uHTS | AID 588473, 2011 | calcium dye fluorescence (FLIPR); percent of saturating CRF peptide response | activation, % at 13.2 µM | 0.46% of 350,000 active | CRF-binding protein / CRF receptor 2 complex (human);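 active means activation of at least 50%, plus an integration ratio under a set limit after plate pattern correction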
# Hits are given with their value; – = inactive; · = no result shown. Compounds with a hit are over-represented: about 5.1% of the library has one in this group of screens.
SMILES,TMEM16A act,NR3A LBD binder,MPTP block,ANO1 block,CRFR2-BP antag,CRFR2-BP ag
CCOC(=O)Cn1c(=N)n(CCOc2ccc(OC)cc2)c2ccccc21,–,–,–,–,–,–
COc1ccccc1N1CCN(S(=O)(=O)CCNC(=O)Cc2ccc(F)cc2)CC1,–,–,–,–,–,–
N=C1C=CC(=C(c2ccc(N)cc2)c2ccc(N)cc2)C=C1,–,–,–,·,–,–
COc1ccc(CN2C(=O)CN(S(C)(=O)=O)CC2(C)C(=O)Nc2ccc3c(c2)OCCO3)cc1OC (stereo not drawn),·,·,–,·,·,·
COC(=O)c1ccc(COc2cccc3c2CCN(Cc2ccccc2)C3=O)o1,–,–,–,–,–,–
Cc1ccc(N=C2NC(=O)/C(=C/c3cn(C)c4ccccc34)S2)cc1C,–,32,–,–,–,64
Cc1ccccc1C(=O)NNC(=S)NC(=O)c1cccs1,–,–,–,–,–,99
CN(C)CCCN(C(=O)c1ccc(S(=O)(=O)N(C)Cc2ccccc2)cc1)c1nc2cc3c(cc2s1)OCO3,–,–,–,–,–,–
O=C(O)CCCN1C(=O)/C(=C/c2ccc(-c3nc4ccccc4s3)o2)SC1=S,–,25.8,–,–,–,–
CCOc1cc(C(=S)N2CCOCC2)ccc1OC(=O)c1ccccc1,–,–,–,–,–,–
O=c1nc(-c2ccccc2)n(-c2ccc(Cl)cc2)[nH]1,–,–,–,–,–,91
O=C(Nc1ccc(Nc2ccccc2)cc1)c1cccc(F)c1,–,29.4,–,–,–,–
CC(OC(=O)c1ccc(CN2CCCC2=O)cc1)C(=O)Nc1ccc(Cl)cc1 (stereo not drawn),–,–,–,·,–,–
O=C(CSCCc1ccccn1)Nc1cccnc1Cl,–,–,–,25,–,–
Cc1ccc(NC(=O)CN(C)C(=O)c2ccc(NS(=O)(=O)c3cccc([N+](=O)[O-])c3)cc2)cc1,–,–,–,·,–,–
COc1ccc(NS(=O)(=O)c2ccc3nc(COc4cccc5ccccc45)[nH]c3c2)cc1,–,17.1,–,–,–,–
O=C(NCC1OCCc2ccccc21)c1ccc(NC(=O)c2ccccc2Cl)cc1 (stereo not drawn),–,–,–,–,–,–
COc1ccc(-c2cn[nH]c2-c2ccc(OCc3ccc([N+](=O)[O-])cc3)cc2O)cc1,–,30.4,–,–,–,–
O=C(OCc1ccc(Cl)cc1Cl)c1cccnc1Cl,–,12,–,–,–,–
O=C(Nc1ccncc1)Nc1cccc(F)c1,–,14.2,–,–,–,–
CCOc1ccccc1N(CC(=O)NC1CCCCC1)S(=O)(=O)c1ccc(C)cc1,–,–,–,–,–,–
Oc1ccccc1/C=N/Nc1nc2ccccc2o1,–,–,–,–,–,–
Cc1ccc(O)c(Nc2c3ccccc3nc3ccccc23)c1,–,–,–,25,–,–
Nc1ccccc1C(=O)NCc1ccc(Cl)cc1,–,12,–,–,–,–
COc1cccc(C2=CC(c3cccc(OC)c3OC)n3nnnc3N2)c1 (stereo not drawn),–,–,–,–,–,–
SMILES,TMEM16A act,NR3A LBD binder,MPTP block,ANO1 block,CRFR2-BP antag,CRFR2-BP ag
CSCCC(NC(=O)c1cccc([N+](=O)[O-])c1)C(=O)OCC(=O)N1CCCC1=O (stereo not drawn),–,–,–,–,–,–
CS(=O)(=O)N1CCN(C(=O)COc2ccccc2)CC1,–,–,–,–,–,–
COc1ccc(/C=C/c2nc(-c3ccccc3)cc(=O)[nH]2)cc1,–,–,–,–,66,–
Cc1ccc2[nH]c(-c3cccc(N)c3)cc2c1,–,31,–,–,–,–
COc1cc(CNCc2cccc3ccccc23)cc(OC)c1,–,–,–,–,–,–
CN(CC(=O)Nc1ccc(F)cc1)C(=O)Cn1cnc2ccc(Cl)cc2c1=O,–,–,–,·,–,–
Cc1cc(/C=C(\C#N)C(=O)NCCc2c[nH]c3ccccc23)c(C)n1C,–,–,–,–,–,–
CCC(CC)NC(=O)c1ccc2nc[nH]c2c1,–,18,–,–,–,–
N#C/C(=C\c1cccnc1)C(=O)Nc1ccc(S(N)(=O)=O)cc1,–,–,–,–,–,–
NC(=O)c1ccc(NC(=O)Nc2ccc3c(c2)OCO3)cc1,–,13,–,–,–,–
COC(=O)C1=C(C(=O)OC)C2C=CC1C1C(OC(C)=O)C(OC(C)=O)C21 (stereo not drawn),·,·,–,·,–,–
COC(=O)Nc1ccc2c(c1)OCO2,–,–,–,–,–,–
COc1ccc(Cn2c(=O)[nH]c3cc(C(=O)N4CCN(c5ccccc5OC)CC4)ccc3c2=O)cc1,–,–,–,–,–,–
C=C(C)C1CC=C(C)C(=NNC(=O)c2ccncc2)C1 (stereo not drawn),–,11,–,·,–,–
COc1ccc(OC)c(/C=N/N(C)c2ccccc2)c1,–,·,–,–,–,–
COCCCN=Cc1c(C)[nH]n(-c2ccc(Br)c(C)c2)c1=O,–,66.1,–,–,–,–
O=C(Nc1ccccn1)c1ccc(Br)c(S(=O)(=O)N2CCCCC2)c1,–,12.6,–,–,–,–
O=C(Nc1nc(-c2ccccc2)cs1)c1ccc2c(c1)S(=O)(=O)c1ccccc1C2=O,–,–,–,–,85.8,–
COc1cc(/C=C2/SC(=S)N(Cc3ccccc3)C2=O)ccc1OCC(=O)O,–,–,–,–,–,–
CC(=O)Nc1ccc(NC(=O)COc2ccc([N+](=O)[O-])cc2)cc1,–,–,–,–,60.2,–
Cc1ccnn1CCC(=O)N1CCCC(Nc2ccc(F)c(F)c2)C1 (stereo not drawn),–,–,–,–,–,–
O=C(N/C(=C/c1cccc(Br)c1)c1nc(=S)[nH][nH]1)c1ccccc1,–,22.1,–,–,–,–
COc1ccc(OCCn2c(C)nc3ccccc32)cc1,·,·,–,·,–,–
O=C(Nc1cc(Br)ccc1O)c1cnn2c(C(F)F)cc(C3CC3)nc12,–,14.3,–,–,–,–
Cc1ccc(N=Nc2c(O)ccc3n[nH]nc23)cc1,–,13.3,–,–,–,–
C#CCn1c(=NC(=O)c2ccc(S(=O)(=O)N3CCCc4ccccc43)cc2)sc2cc(S(N)(=O)=O)ccc21,–,19,–,–,–,–
